A selection: hits, their analogues and other compounds. The true share with any hit is near 3.7%.
Nrf2 block – inhibitors of Nrf2 signaling. hit rate 2.1% among 360,000. A549 ARE-Fluc reporter, luciferase luminescence, 18-24 h. Potency, µM (top dose mostly 46 µM), inactives show top-dose activity change, negative = inhibition, most hits filed as inhibitors; also: % is scaled to controls: 0 for no effect and ±100 for the full control effect; nearly all actives have a fitted effect of over 60% in size
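Cells were seeded and rested 2 h, then exposed to compounds for 18-24 h. CellTiter-Fluor was read first as a viability measure. BugLite was added 15 min before the final luminescent read of ARE-luciferase activity in A549 cells.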
Nrf2 ARE act – activates Nrf2 signaling | AREc32 ARE-luciferase reporter (MCF7-derived line), luminescence, 24 h | Potency, µM (top dose mostly 46.1 µM), without a hit: at the highest dose activation, most hits filed as activators | hit rate 0.31% among 410,000 | AID 624171; also: % of control where 0% means no effect; nearly all actives have a fitted effect of over 65% in size
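ARE-driven firefly luciferase activity in AREc32 cells measured after a 24 hr compound exposure at 37 deg C, using Steady-Glo reagent and a 30 min room-temperature hold.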
A549 tox – kills or reduces viability of A549 cells in Nrf2 counter-screen | Potency, µM (top dose mostly 46 µM), inactives show top-dose activity change, negative = cytotoxicity, usual class: inhibitors | A549 ARE-Fluc cells, CellTiter-Fluor viability, 18-24 h | hit rate 0.16% among 390,000 | AID 504648; also: % is scaled to controls: 0 for no effect and ±100 for the full control effect
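A549 ARE_Fluc cells in 5% FBS OPTI-MEM were exposed to compounds in concentration-response for 18-24 h at 37 deg C. Viability was read by CellTiter-Fluor fluorescence (Ex 405/Em 525) after 30 min, before the luciferase read.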
ELG1 repair inh – inhibitors of ELG1-dependent DNA repair in HEK293T cells. HEK293T ELG1-luciferase reporter, luminescence, 16 h; DNA damage induced by 5-fluorouridine. Potency, µM (doses to about 46.1 µM), for the others: top-dose activity change, negative = inhibition, hits mostly inhibitors. hit rate 2.3% among 330,000. AID 504467; also: % is scaled to controls: 0 for no effect and ±100 for the full control effect; nearly all actives have a fitted effect of over 55% in size
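Reporter activity after DNA damage by 5-fluorouridine is monitored. Compound-treated cells incubate 16 hr at 37 °C, then ONE-Glo is added for 30 min before luminescence reading.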
Numbers without * were called inactive; ? = inconclusive; . = not tested or not shown; [ ] = remark or other dose. Calls follow the shape of the dose curve; as a rule, active = well fitted curve in the direction sought with a large enough effect; inconclusive = small, poorly fitted or top-dose-only effect, or another doubt; inactive = no such curve, though single readings can be large; an effect the other way counts as inactive or inconclusive. Potency is read from the fitted curve at half-maximal effect.

SMILES	Nrf2 block	Nrf2 ARE act	A549 tox	ELG1 repair inh
Cn1c2ccsc2c2cnn(Cc3ccccc3F)c(=O)c21	18%	.	-5%	.
CN1CCN(c2ccccc2NC(=O)c2ccc([N+](=O)[O-])o2)CC1	-7%	-2%	-14%	9.2µM*
O=C(Nc1ccccc1OC(=O)c1ccccc1)c1ccccc1	12%	11%	11%	.
CCN1C(=O)[C@H]2[C@@H](c3ccc(-c4ccc(C(C)=O)cc4)cc3)N[C@@](Cc3ccccc3)(C(=O)OC)[C@H]2C1=O	?	1%	-12%	-17%
CCN(CC(=O)Nc1cc(Cl)ccc1C)C(=O)COc1cccc2c1OC(C)(C)C2	-11%	0%	-7%	-3%
O=C(c1ccc(Br)c([N+](=O)[O-])c1)N1CCN(Cc2ccccc2)CC1	-9%	22%	-4%	-17%
COc1ccc(CC(=O)Nc2nc(-c3cc(OC)ccc3OC)cs2)cc1	12µM*	0%	-20%	?
COc1cccc(OC)c1/C(O)=C(\C#N)c1nc2ccccc2[nH]1	2%	3%	0%	-16%
CCc1ccc(S(=O)(=O)c2nnn3c2nc(NC(C)C)c2cc(Cl)ccc23)cc1	10%	-1%	-2%	.
C=CCn1c(SC(C)C(=O)NCc2ccc3c(c2)OCO3)nc2scc(-c3ccccc3)c2c1=O (configuration not stated)	-18%	0%	-4%	?
S=C(Nc1ccc(Cl)cc1)NC1CCCCC1	-1%	1%	-1%	35%
COCCCn1c(SCc2ccccc2)nc2cc(OC)c(OC)cc2c1=N	?	0%	-19%	16µM*
Cc1ccc(S(=O)(=O)N2CCN(C(=O)CSC3CCCC3)CC2)c(C)c1	26µM*	-1%	-12%	21µM*
O=C(C1=C[C@H](C2CC2)C[C@H](OCCCCO)O1)N1CCN(Cc2ccc3c(c2)OCO3)CC1	-22%	1%	7%	-15%
O=C(NCC1COCCO1)c1cc(COc2c(F)cccc2F)on1 (configuration not stated)	0%	0%	5%	?
COc1ccc(-c2c([C@H]3[C@H]4C=CC[C@@H](C)[C@@H]4C(=O)N3Cc3ccccc3)ccc3ccccc23)cc1OC	18µM*	7%	?	-27%
CCOC(=O)c1cnc2ccc(OC)cc2c1NCCc1ccccc1	23µM*	-1%	?	.
CC(=O)N1CCOc2cc(S(=O)(=O)NCc3ccccc3Cl)c(C)cc21	22%	0%	6%	.
O=C(c1ccc(Cl)cc1Cl)C1(n2cncn2)Oc2ccccc2C1O (configuration not stated)	10µM*	3%	1%	7%
CC1CCN(S(=O)(=O)c2ccc3nc(NCc4ccccc4)ccc3c2)CC1	16µM*	0%	-15%	.
Cc1noc(C)c1COC(=O)c1ccccc1NC(=O)Cc1ccccc1	15µM*	2%	.	?
CN(C)c1ccc(-c2nc(-c3cc4cc(Cl)ccc4oc3=O)cs2)cc1	.	5%	-1%	.
CCCc1c(C(=O)N2CCN(c3ccccc3OC)CC2)cnn1-c1ccccc1	-13%	0%	1%	16µM*
Cc1ccc2[nH]c3c(c2c1)CCCC3NC(=O)CCl (configuration not stated)	?	8%	-13%	18µM*
O=C(Nc1ccc(CN2CCS(=O)(=O)CC2)cc1)c1ccc(F)cc1	10%	0%	0%	?
SMILES	Nrf2 block	Nrf2 ARE act	A549 tox	ELG1 repair inh
CCC(O)(CC)C(=O)NN(C(=O)CCl)c1ccccc1	?	?	-4%	?
O=C(CSC1=NCCS1)Nc1ccc(S(=O)(=O)N2CCCCCC2)cc1	15µM*	0%	-27%	?
Cc1noc2ncnc(N3CCCC(C(=O)Nc4cccc(C(F)(F)F)c4)C3)c12 (configuration not stated)	5.8µM*	3%	-12%	.
O=C(O)c1cc(N=Nc2c(O)ccc3ccccc23)cc(C(=O)O)c1	7%	0%	?	7%
COc1cc(NC(=O)C2=C(N3CCOCC3)/C(=C\c3ccc(N(C)C)cc3)CCC2)cc(OC)c1OC	-14%	20%	-18%	?
Cc1c(C#N)c(NC(=O)CCl)n(Cc2ccc(F)cc2)c1C	18µM*	?	-25%	?
COc1ccc(/C=C2\SC(=S)N(CCC(=O)NCCCN3CCOCC3)C2=O)cc1	?	12%	12µM*	-5%
CCC(C)Nc1nc(C)nc2c1oc1ccccc12 (configuration not stated)	21µM*	4%	1%	?
CCOc1ccc(CN(C)CC(=O)Nc2ccccc2C(=O)NC2CC2)cc1	-14%	0%	-15%	15µM*
Cc1ccc(S(=O)(=O)N2[C@@H](c3ccc(C(C)(C)C)cc3)C(C(=O)O)=CC[C@H]2c2ccc(Cl)cc2)cc1	18µM*	0%	-23%	-20%
Cc1ccc2c(c1)C(c1ccccc1)N(C(=O)c1ccccc1[N+](=O)[O-])CC(=O)N2 (configuration not stated)	-12%	0%	2%	21µM*
C=CC[C@H](CC(=O)N(CCO)Cc1ccccc1)C(=O)N[C@H](COC(=O)[C@H](CC=C)CC(=O)OC(C)(C)C)Cc1c[nH]c2ccccc12	?	-2%	?	21µM*
COc1ccc([N+](=O)[O-])cc1NC(=O)C(C)N(C)Cc1ccc(Br)cc1 (configuration not stated)	-2%	4%	-2%	21µM*
COC(=O)c1ccccc1NC(=O)CN1CCC(NC(=O)c2ccc(C)cc2)CC1	-8%	0%	-14%	16µM*
CCOc1ccc(CN(C)C(=O)CCc2ccc(S(=O)(=O)N3CCCCCC3)cc2)cc1	?	0%	?	7.9µM*
CCn1c2ccc(F)cc2c2nnc(NN)nc21	-5%	0%	-8%	-19%
Cc1cccc(NS(=O)(=O)c2ccc(C)c(C(=O)NCc3ccccn3)c2)c1	-24%	-1%	3%	-18%
CCOC(=O)C1=C(CS(=O)(=O)c2ccc(C)cc2)NC(=O)NC1c1ccc(C(C)C)cc1 (configuration not stated)	18µM*	0%	?	.
O=S(=O)(Cc1ccccc1)CS(=O)(=O)Cc1ccccc1	0%	4%	13%	.
Cc1ccc(-n2nnnc2SCC(=O)Nc2ccccc2-c2ccccc2)cc1C	-21%	0%	1%	?
O=c1[nH]nc(SCCS(=O)(=O)c2ccc(F)cc2)n1-c1ccccc1	-27%	13µM*	-6%	1%
Cc1ccc(S(=O)(=O)/N=C(/Nc2ccc([N+](=O)[O-])cc2)c2ccccc2)cc1	-23%	4%	-4%	?
O=C1CSC2(C(=O)N(Cc3cccc(F)c3)c3ccccc32)N1c1cccc(C(F)(F)F)c1 (configuration not stated)	23µM*	0%	-14%	.
CC1(C(=O)NCCc2c[nH]c3ccccc23)CCN1Cc1csc2ccccc12 (configuration not stated)	.	0%	.	.
CCOc1cc(C(=O)Nc2ccc(NC(=O)c3cc4ccccc4o3)c(OC)c2)cc(OCC)c1OCC	2%	0%	7%	.
O=C1NC(=S)NC1=Cc1ccco1	-4%	3%	-1%	.
O=[N+]([O-])c1ccc(/C=N/NC(=S)Nc2ccccc2C(F)(F)F)o1	-29%	0%[9.22 µM]	2%	10%
Cc1ccc2[nH]c3c(N4CCOCC4)ncnc3c2c1	?	7%	-22%	-20%
